# Assay outcomes: PubChem, National Center for Advancing Translational Sciences (NCATS)
# HEK293 tox – HEK 293 cell cytotoxicity. HEK 293 viability, ATP luminescence (CellTiter-Glo), 48-72 h. Potency, µM (titrated, usually from 115 µM), inactives show at the highest dose activity change, negative = cytotoxicity, most hits filed as inhibitors. 94,000 compounds, 6.6% hits. AID 1345083; also: nearly all actives have a fitted effect of over 60% in size
#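 Read-out: CellTiter-Glo ATP luminescence. Cells: HEK 293, 250 cells/well. Exposure: 48 or 72 hr, 37 degree Celsius.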
# NIH3T3 tox – NIH 3T3 cell cytotoxicity. Potency, µM (top dose mostly 96.7 µM), inactives show at the highest dose activity change, negative = cytotoxicity, most hits filed as inhibitors. AID 1345082. 94,000 compounds, 4.3% hits. NIH 3T3 viability, CellTiter-Glo ATP luminescence, 48-72 h; also: nearly all actives have a fitted effect of over 55% in size
#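 Viability of NIH 3T3 cells after 48 or 72 hr compound treatment at 37 °C was assessed by CellTiter-Glo, with luminescence imaged following a 10 min room-temperature step.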
# FLuc inh – Photinus pyralis luciferase inhibition; Potency, µM (highest dose often 115 µM), usual class: inhibitors; 76,000 compounds, 2.5% hits; purified P. pyralis luciferase, luminescence, biochemical; P08659; also: nearly all actives have a fitted effect of over 65% in size
# Target sequence (P08659 whole entry, looked up): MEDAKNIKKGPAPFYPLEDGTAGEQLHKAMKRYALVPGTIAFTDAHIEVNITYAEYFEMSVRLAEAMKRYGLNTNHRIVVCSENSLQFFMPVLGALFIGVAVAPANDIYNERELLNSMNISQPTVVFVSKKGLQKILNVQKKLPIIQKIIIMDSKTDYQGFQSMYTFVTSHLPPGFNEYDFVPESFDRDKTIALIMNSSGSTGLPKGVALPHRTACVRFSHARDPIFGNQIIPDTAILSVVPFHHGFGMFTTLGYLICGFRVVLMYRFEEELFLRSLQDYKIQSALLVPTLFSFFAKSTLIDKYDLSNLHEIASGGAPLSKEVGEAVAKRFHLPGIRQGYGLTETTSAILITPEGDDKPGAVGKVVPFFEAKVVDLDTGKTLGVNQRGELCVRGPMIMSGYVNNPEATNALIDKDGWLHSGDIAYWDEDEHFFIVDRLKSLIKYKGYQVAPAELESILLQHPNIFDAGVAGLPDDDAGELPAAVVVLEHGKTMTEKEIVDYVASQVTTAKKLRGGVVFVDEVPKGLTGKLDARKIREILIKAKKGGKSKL
#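 Luminescence read by CCD imager after adding enzyme (10nM final) to wells holding compound, titrated in qHTS. Substrates 10uM each D-luciferin and ATP; buffer 50mM Tris acetate pH 7.5, 10mM Mg acetate, Tween-20, BSA.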
# hNpr1 antagonist – antagonists of human natriuretic peptide receptor Npr1. P16066. HEK293 hNpr1 GloSensor cGMP, ANP-stimulated luminescence. Potency, µM (titrated, usually from 46.3 µM), inactives show at the top dose activity change, negative = inhibition, hits mostly inhibitors. 76,000 compounds, 1.6% hits; calls by dose curve; also: nearly all actives have a fitted effect of over 60% in size
#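 Compound pre-incubated 30 min at room temperature on GloSensor-loaded HEK293 cells stably carrying hNpr1 and the pGS-40F cGMP biosensor. Stimulation uses hNppA at 0.1 nM final; luminescence is taken at baseline and 20 min post-agonist.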
# Starred values were filed as active, the others as inactive; i = inactive; ? = inconclusive; · = no result shown; ! = not confirmed by another sample; [ ] = remark or other dose. Hits are enriched below; roughly 11% of the tested compounds scored in any of these assays. Unless noted, calls follow the shape of the dose curve; as a rule, active = well fitted curve in the direction sought with a large enough effect; inconclusive = small, poorly fitted or top-dose-only effect, or another doubt; inactive = no such curve, though single readings can be large; an effect the other way counts as inactive or inconclusive. % is scaled to controls: 0 for no effect and ±100 for the full control effect; potency is read from the fitted curve at half-maximal effect.
SMILES,HEK293 tox,NIH3T3 tox,FLuc inh,hNpr1 antagonist
O=C(NCC(F)F)C1CCCCN1Cc1ccc(-c2ccsc2)cc1 (stereo not given),39.8µM*,?,·,·
O=C(c1c(OCC2CC2)cc(=O)n2c1CCCCC2)N1CCOCC1,1.5%,?,i,-0.4%
Cc1noc(C)c1-c1cc2cc(CN(C)C)oc2c(NCCc2ccccc2)n1,56.2µM*,44.7µM*,i,-4.0%[70.6 µM]
Cc1ccc(C(=O)Nc2cccc(-c3nnc4n3CCCC4)c2)c(C)c1,-28.5%,?,?,1.5%
COc1ccc(F)cc1-c1ccc(CN2CCC(N[S+](=O)([O-])c3c(C)noc3C)C2)cc1 (stereo not given),44.7µM*,?,·,·
CC1=C[C@@H](CNC(=O)COc2ccccc2)[C@H](C(C)C)C[C@H]1Cc1nnc(-c2cncn2C)o1,50.1µM*,?,i,-23.8%
O=C(N[C@H]1CCCNC1=O)C1=C[C@@H](NC(=O)c2cccnc2)[C@@H](O)[C@H](O)C1,-1.9%[172 µM],-12.3%[174 µM],i,7.3%[70.6 µM]
COc1ccc(-n2nc(C3CCN(Cc4ccc(C#N)cc4)CC3)[nH]c2=O)cc1,22.4µM*,-27.7%,i,-58.2%
O=C(Nc1ccc(-c2nnc3n2CCCC3)cc1)c1cccc(F)c1,-13.3%,-9.0%,i,-1.9%
Cc1ccc(-c2nc(C(=O)N3CCN(c4cc(C)ccc4C)CC3)no2)cc1,?,?,i,-14.5%
CCOc1ccc(NC(=O)Cn2c(Nc3cc(C)cc(C)c3)nc(C)cc2=O)cc1,?,31.6µM*,i,-27.4%
CCn1ccc(C(=O)N2CCC(c3nn(C)c(=O)n3CCc3ccccc3)CC2)n1,-2.2%,?,i,2.3%
O=C(C1CN(c2ccccc2)C(=O)N1)N1CCN(Cc2ccccc2)CC1 (stereo not given),44.7µM*,?,i,-4.4%
O=C(c1cccc(Cl)c1)N1CCC2(C1)C(=O)N(CCc1ccccc1)c1ccccc12 (stereo not given),28.2µM*,39.8µM*!,i,?
OCC1(CN2CCCC2)CCN(C/C=C/c2ccccc2)CC1,35.5µM*,?,i,2.8%
COc1ccccc1-c1cccc(CN2CCC(NC(=O)Cc3ccc(C(F)(F)F)cc3)CC2)c1,11.2µM*,11.2µM*,·,·
CC(=O)NCc1cn[nH]c1-c1ccc(Cl)cc1,10.1%,i,i,4.1%
CN(Cc1ccc(-c2ccccc2)cc1)C(=O)Cc1ccccn1,63.1µM*,?,?,?
CC1(c2ccccc2)N(Cc2ccc(O)cc2)C(=O)OC12CCN(Cc1cccnc1)CC2 (stereo not given),-11.8%,?,i,-13.8%
COCC1CN(C(C)=O)CC12CCN(Cc1sccc1C)CC2 (stereo not given),-9.8%,-7.0%,i,0.9%
CCN1c2cc(C(=O)Nc3cccc(OC)c3)ccc2C(=O)N2CCCCCC21 (stereo not given),31.6µM*,?,i,-6.6%
O=c1c2nc(-c3cccc(O)c3)ccc2ncn1-c1ccccc1,?,8.91µM*,70.8µM*,3.2%[70.6 µM]
CN(C)C(=O)c1nc(-c2ccc(F)cc2)c2cnccn12,-24.9%[172 µM],?,i,17.3%[70.6 µM]
COc1cccc(-c2ccc(C(=O)N3CCC(N[S+](C)(=O)[O-])CC3)cc2)c1,?,-32.6%,·,·
COc1ccc2cc(C(=O)N3CCC(Cc4ccc(C(=O)NC5CC5)cc4)CC3)[nH]c2c1,35.5µM*,28.2µM*,i,?
SMILES,HEK293 tox,NIH3T3 tox,FLuc inh,hNpr1 antagonist
COCCN1CCCC2(CCN(c3nc4c(c(=O)[nH]c(=O)n4C)n3C)C2)C1=O (stereo not given),i,-1.2%,i,-1.9%
COC1CCCOC12CCN(C(=O)c1ccc3n[nH]nc3c1)CC2 (stereo not given),i,4.3%,i,3.1%
CC1(C)[C@H]2CC[C@@H](CNC(=O)c3ccc(Cl)cc3)[C@@H]1C2,?,39.8µM*,i,-8.4%[70.6 µM]
N#Cc1cccc(CN2CCc3nc(C(=O)NCC4CC4)oc3CC2)c1,?,?,i,-24.4%[70.6 µM]
CC(C)C[C@@H]1N[C@H](C(=O)NC(C)C)Cc2cn(Cc3nccn3C)c3cccc1c23,?,79.4µM*,i,-12.7%[70.6 µM]
CC(C)CNC(=O)c1cc(-c2cc(Cl)cc(Cl)c2)c2nncn2n1,i,-27.6%,·,·
COCCNC(=O)c1cc(-c2cccc(C(F)(F)F)c2)c2cccn2n1,31.6µM*,?,·,·
C#CCNC(=O)c1cc(-c2cccc(C(F)(F)F)c2)nc2c1cnn2C,?,10µM*,·,·
COCC(=O)N[C@H]1CCN2C(=O)N(c3ccc(OC(F)(F)F)cc3)C(=O)[C@@H]2C1,3.3%[172 µM],1.6%[174 µM],i,-0.4%[70.6 µM]
